CYP2C19 inh: blocks human cytochrome P450 2C19. 96,000 tested, 21% active. P33261. inhibition, % at 5 µM. CYP2C19 Supersomes, luciferin-H EGE luminescence, 30 min. AID 778;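 active = CYP2C19 inhibition above a set limit at 5 µM in the primary screen, cut at about 50% in these data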;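 also: plate controls were negative control wells for no effect and 2.5 mM tranylcypromine positive control for full effect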
Cav3 T inh: blocks human Cav3.2 T-type calcium channel; O95180; Cav3.2-expressing cells, Fluo-4 calcium fluorescence FDSS; active compounds read low; B-score at 10 µM; 100,000 tested, 4% active;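 active = single-dose well whose peak fluorescence ratio is a statistical outlier from its plate by either plate-standardised score or position-corrected B-score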
Target sequence (O95180 whole entry, looked up): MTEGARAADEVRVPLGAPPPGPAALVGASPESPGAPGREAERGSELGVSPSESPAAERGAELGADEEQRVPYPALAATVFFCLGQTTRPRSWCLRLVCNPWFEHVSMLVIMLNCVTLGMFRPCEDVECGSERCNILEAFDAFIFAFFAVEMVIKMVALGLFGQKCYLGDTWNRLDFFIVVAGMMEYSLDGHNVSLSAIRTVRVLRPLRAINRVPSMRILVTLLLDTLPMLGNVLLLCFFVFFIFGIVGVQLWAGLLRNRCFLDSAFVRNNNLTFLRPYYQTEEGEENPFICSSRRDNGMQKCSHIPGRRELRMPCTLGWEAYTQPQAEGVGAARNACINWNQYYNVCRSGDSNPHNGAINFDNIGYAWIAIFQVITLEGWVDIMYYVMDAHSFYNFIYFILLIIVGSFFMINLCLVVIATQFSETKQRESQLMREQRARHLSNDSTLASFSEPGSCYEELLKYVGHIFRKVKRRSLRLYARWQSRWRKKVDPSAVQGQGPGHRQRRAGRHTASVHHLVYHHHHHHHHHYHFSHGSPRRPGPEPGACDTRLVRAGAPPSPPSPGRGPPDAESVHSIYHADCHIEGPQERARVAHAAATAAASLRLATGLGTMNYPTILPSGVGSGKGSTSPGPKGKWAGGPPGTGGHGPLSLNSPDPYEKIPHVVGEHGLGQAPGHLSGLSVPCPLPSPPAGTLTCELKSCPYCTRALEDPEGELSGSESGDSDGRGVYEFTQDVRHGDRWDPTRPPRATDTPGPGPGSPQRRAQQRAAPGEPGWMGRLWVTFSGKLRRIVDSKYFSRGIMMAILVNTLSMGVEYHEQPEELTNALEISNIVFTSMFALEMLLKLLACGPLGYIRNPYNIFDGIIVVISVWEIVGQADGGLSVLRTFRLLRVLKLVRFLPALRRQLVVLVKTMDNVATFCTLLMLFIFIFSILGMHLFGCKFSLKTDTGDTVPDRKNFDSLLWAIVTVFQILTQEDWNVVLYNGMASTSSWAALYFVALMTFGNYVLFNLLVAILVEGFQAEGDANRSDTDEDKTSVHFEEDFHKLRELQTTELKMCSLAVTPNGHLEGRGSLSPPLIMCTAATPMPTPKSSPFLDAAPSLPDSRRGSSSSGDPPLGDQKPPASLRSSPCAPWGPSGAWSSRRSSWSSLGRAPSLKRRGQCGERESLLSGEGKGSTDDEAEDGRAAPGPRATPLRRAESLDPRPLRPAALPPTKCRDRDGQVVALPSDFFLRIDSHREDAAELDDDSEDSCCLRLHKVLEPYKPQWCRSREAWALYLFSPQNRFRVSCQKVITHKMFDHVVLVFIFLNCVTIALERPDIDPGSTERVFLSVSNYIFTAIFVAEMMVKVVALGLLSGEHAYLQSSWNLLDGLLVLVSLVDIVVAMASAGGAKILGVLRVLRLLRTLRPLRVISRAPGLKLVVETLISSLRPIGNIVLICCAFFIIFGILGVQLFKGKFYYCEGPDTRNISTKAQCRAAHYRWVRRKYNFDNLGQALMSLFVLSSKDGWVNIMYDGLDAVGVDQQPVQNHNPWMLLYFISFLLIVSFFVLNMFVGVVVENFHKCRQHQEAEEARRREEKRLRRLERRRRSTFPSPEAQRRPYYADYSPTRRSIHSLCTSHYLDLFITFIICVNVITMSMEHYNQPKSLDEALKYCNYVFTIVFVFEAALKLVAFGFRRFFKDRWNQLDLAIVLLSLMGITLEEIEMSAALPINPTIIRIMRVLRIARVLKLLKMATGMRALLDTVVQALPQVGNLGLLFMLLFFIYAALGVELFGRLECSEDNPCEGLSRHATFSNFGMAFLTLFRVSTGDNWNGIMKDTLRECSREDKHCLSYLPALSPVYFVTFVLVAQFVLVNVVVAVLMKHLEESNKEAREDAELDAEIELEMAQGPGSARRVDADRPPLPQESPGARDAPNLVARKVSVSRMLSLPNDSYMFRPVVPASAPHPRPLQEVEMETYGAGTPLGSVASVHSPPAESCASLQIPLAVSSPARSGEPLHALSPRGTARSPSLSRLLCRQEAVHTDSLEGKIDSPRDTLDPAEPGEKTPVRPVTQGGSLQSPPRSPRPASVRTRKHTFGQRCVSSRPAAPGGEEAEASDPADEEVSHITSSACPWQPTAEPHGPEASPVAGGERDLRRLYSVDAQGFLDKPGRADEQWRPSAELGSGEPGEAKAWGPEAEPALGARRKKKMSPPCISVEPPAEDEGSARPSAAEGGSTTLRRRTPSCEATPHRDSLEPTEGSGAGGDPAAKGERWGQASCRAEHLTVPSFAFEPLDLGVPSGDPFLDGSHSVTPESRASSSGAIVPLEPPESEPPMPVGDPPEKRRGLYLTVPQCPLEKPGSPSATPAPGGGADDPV
CYP2C9 act: increases human cytochrome P450 2C9 activity; recombinant CYP2C9, luciferin-H conversion, luminescence; active compounds read high; factor 1 = untreated enzyme, 0 = blocked; activation factor at 5 µM; 96,000 tested, 1.4% active;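 active = activation factor of 2 or more for CYP2C9 at a 5 µM dose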;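 also: 0 = sulfaphenazole-blocked wells and 1 = vehicle-only wells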
CYP2C9 inh: inhibitors of human CYP2C9; AID 777; 96,000 tested, 20% active; CYP2C9 Supersomes, luciferin-H conversion, luminescence; inhibition, % at 5 µM; P11712;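 active = blocking of liver enzyme CYP2C9 beyond about 50% at 5 µM, limit read from the data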
CYP2C19 activ: increases human CYP2C19 enzyme activity. recombinant CYP2C19, luciferin-H EGE luminescence; active compounds read high; 0 = fully inhibited enzyme, 1 = untreated enzyme. activation factor at 5 µM. 96,000 tested, under 10 active. P33261;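 active = activation factor of at least 2 at 5 µM in the primary screen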;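 also: 0 = wells with 2.5 mM tranylcypromine and 1 = vehicle-only wells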
An asterisk follows results filed as active; nt = no result shown. Only some compounds are listed: those with a hit (about 27% of all), similar ones and a draw of the others.

SMILES	CYP2C19 inh	Cav3 T inh	CYP2C9 act	CYP2C9 inh	CYP2C19 activ
COC(=O)c1cccc(CSc2nnc(C)s2)c1	62*	-0.23	0.9	6	0.4
O=C(CCCN1C(=O)c2ccccc2C1=O)NCCC1=CCCCC1	19	-0.26	0.4	62*	0.8
CC1(C)NC(=O)N(CC(O)CN2CCCCC2)C1=O (stereo not drawn)	-2	nt	1	0	1
COc1ccc(OC2C(=O)N(Cc3ccc4c(c3)OCO4)C2c2sccc2C)cc1 (stereo not drawn)	74*	-2.5	0.3	69*	0.3
COC(=O)C1=C(C)N=C2SCCC(=O)N2C1c1ccc(C(=O)OC)cc1 (stereo not drawn)	88*	-0.93	0.5	55*	0.1
O=C(CSc1nnc(COc2ccc3c(c2)CCCC3)o1)Nc1ccc(F)cc1	19	1.8	1.3	-26	0.8
COc1ccc(OC)c2[nH]c(=O)c(CCNC(=O)C3CCCCC3)cc12	31	0.046	2.4*	-144	0.7
CCOC(=O)CC1=C(C(=O)OCC)C(c2ccc(C)o2)C(C#N)=C(N)O1 (stereo not drawn)	94*	0.94	0.7	31	0.1
COc1cc(-c2nn3c(COc4ccccc4)nnc3s2)cc(OC)c1OC	12	nt	0.7	25	0.9
CCCCC(=O)NC(c1ccco1)c1c(O)ccc2ccccc12 (stereo not drawn)	49	-5.5*	0.3	70*	0.5
Cc1cc(=O)oc2ccc(OCC(=O)N(Cc3ccc(F)cc3)Cc3ccco3)cc12	86*	-5.1*	0.1	89*	0.1
CCOC(=O)c1[nH]c2ccc(F)cc2c1NC(=O)CCN1CCSCC1	15	0.73	0.8	23	0.8
CCOC(=O)C1CCCN(c2nnnn2-c2ccccc2)C1 (stereo not drawn)	81*	0.25	0.6	39	0.2
CCN1CCN(c2c(C(=O)c3ccc(OC)cc3)cnc3ccccc23)CC1	nt	-0.28	nt	nt	nt
Cc1ccc(S(=O)(=O)NCC(=O)OCc2nnc(-c3ccccc3)o2)cc1C	34	-0.26	0.8	21	0.7
Cc1[nH]nc2c1C(c1ccc(OC(=O)c3ccco3)cc1)C(C#N)=C(N)O2 (stereo not drawn)	44	-0.41	0.4	58*	0.6
O=c1sc(Nc2ccccc2)nc2ccsc12	33	-1.7	0.6	40	0.7
Cc1nc(Nc2ccc3c(c2)OCCO3)c2oc3ccccc3c2n1	85*	-0.93	0.2	76*	0.1
CCC(C)NC(=O)c1ccccc1NC(=O)COc1ccc(OC)cc1 (stereo not drawn)	51*	-0.91	0.3	73*	0.5
O=[N+]([O-])c1cccc(/C=N/Nc2nccnc2Cl)c1	60*	-0.029	0.8	20	0.4
Cc1ccc(S(=O)(=O)c2c(N)n(Cc3ccco3)c3nc4ccccc4nc23)cc1C	54*	-2.7	0.4	65*	0.5
N#C/C(=C\c1cc([N+](=O)[O-])c(N2CCCCC2)cc1N1CCCCC1)c1nn(-c2ccccc2)c(N)c1C#N	69*	-0.64	0	97*	0.3
COc1ccc2c(C)cc(N3CCN(c4ccc(F)cc4)CC3)nc2c1	83*	-2.4	2.3*	-126	0.2
CCOc1cc(-c2c(C#N)c(N)nc3c2CCCC3C)ccc1O (stereo not drawn)	36	-3	0.8	21	0.6
COc1ccc(Nc2c3c(c(C#N)c4nc5ccccc5n24)CCC3)cc1	12	-0.034	1	2	0.9
SMILES	CYP2C19 inh	Cav3 T inh	CYP2C9 act	CYP2C9 inh	CYP2C19 activ
CN(/N=C/c1ccncc1)c1cnn(-c2ccc(F)c(Cl)c2)c(=O)c1Cl	91*	0.065	0.1	93*	0.1
Cc1cccc(C(=O)NNC(=O)C2CCCO2)c1 (stereo not drawn)	-5	0.078	1.2	-20	1.1
COc1ccc(C(=O)c2ccc(OC)c3cccc(O)c23)cc1OC	50	-1.5	0.2	84*	0.5
CCn1c(COc2ccc(C)cc2)nnc1SCC(=O)Nc1ccc(S(N)(=O)=O)cc1	7	-1.4	0.8	22	0.9
Cn1nnnc1SCC(=O)Nc1ccccc1N1CCOCC1	24	-0.24	0.9	9	0.8
Cc1nc(CNS(=O)(=O)c2ccccc2F)cs1	nt	0.23	nt	nt	nt
CCC(C)N1C(=O)/C(=C/c2c(NCCCOC(C)C)nc3c(C)cccn3c2=O)SC1=S (stereo not drawn)	33	-5.1*	0.4	57*	0.7
Cc1ccc(-c2nn(-c3ccccc3)cc2/C=N/NC(=O)CSc2nnc(C)n2-c2ccccc2)cc1	21	-4.5*	0.4	56*	0.8
CC(C)(C)N(NC(=O)Nc1ccc(Cl)cc1)C(=O)c1ccccc1	22	-0.22	0.7	30	0.8
Cc1c(=O)n(OCc2ccccc2F)c2ccccc2[n+]1[O-]	20	-0.31	1	-4	0.8
CN(C)C(=O)CSc1nnc([C@H](Cc2c[nH]c3ccccc23)NC(=O)OC(C)(C)C)o1	10	0.51	0.9	13	0.9
CN1CCN(CCCn2cnc3c(=O)oc4ccccc4c32)CC1	-5	0.77	1.1	-14	1.1
O=c1c2ccccc2c2ccccc2c(=O)n1Cc1cccnc1	37	0.21	0.8	20	0.6
COC(=O)c1ccc(/C=N/OCC(=O)NC2CCCC(C)C2C)cc1 (stereo not drawn)	23	-1.8	0.6	40	0.8
Cn1c(=O)c(C(=O)CSc2nnc(Nc3ccccc3)s2)c(N)n(Cc2ccccc2)c1=O	3	0.4	0.3	72*	1
COc1cccc(-c2nc3ccccc3c(=O)o2)c1	8	-0.97	0.8	20	0.9
O=c1oc(-c2ccco2)nc2sc3c(c12)CCCC3	nt	-0.3	nt	nt	nt
Cc1nc2c(c(=O)n1CCC(C)C)c1nc3ccccc3nc1n2Cc1ccc2c(c1)OCO2	22	nt	0.4	58*	0.8
COc1ccc(C(=O)Oc2ccc(=O)n(-c3ccccc3)n2)cc1	-9	-0.061	1	3	1.1
O=C(CSc1nnc(COc2ccccc2)n1Cc1ccco1)Nc1ccc2c(c1)OCCO2	-2	-1.6	0.9	11	1
CCCc1ccc(-c2cc(NC(=O)CSc3n[nH]c(N)n3)n(-c3ccccc3)n2)cc1	33	-0.2	0.4	58*	0.7
O=C(CCn1c(=O)c2sccc2n(CC(=O)OCc2ccccc2)c1=O)NCc1ccccc1	30	-0.038	0.4	62*	0.7
CC(=O)c1ccc(NC(=O)/C(=C\c2ccccc2)NC(=O)/C=C/c2ccccc2)cc1	12	-1.8	0.5	53*	0.9
O=C(c1ccc(F)cc1)N1CCN(c2ccc([N+](=O)[O-])c(N3CCCCC3)c2)CC1	19	-1.1	0.4	62*	0.8
Cc1ccc(SCc2nc(-c3ccncc3)no2)cc1	99*	-1.3	0.1	91*	0
Fc1ccc(C(c2nnnn2Cc2cccs2)N2CCN(C3CCCC3)CC2)cc1 (stereo not drawn)	80*	-0.46	1.1	-11	0.2
CC(=O)Oc1ccc2c(c1)C(=O)c1ccccc1CO2	68*	-0.15	0.7	32	0.3
